High-throughput results (PubChem)
Wnt bcat act: Wnt/beta-catenin pathway activation; Wnt/beta-catenin reporter cell assay, activator, plate reader; activation, % at 9.35 µM; actives 1.2% (n = 300,000); in the data active = activation above about 30%, passing the limit was not always enough; inconclusive = no clear call, values can overlap the other calls;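 note: 0% = neutral control wells and 100% = positive control wells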
esBAF inh: inhibitors of esBAF chromatin remodeling in mouse ES cells; reporter increase, % at 12.5 µM; Bmi1-luciferase knock-in reporter, 24 h; 100% = twice the neutral-well signal; actives 2% (n = 350,000); in the data active = activation above about 40%; inconclusive = no clear call, values can overlap the other calls;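 note: 0% = median of the plate's neutral control wells and 100% = double that signal; a rise in the Bmi1 reporter signal indicates esBAF inhibition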
HSF1 activator: increases HSF-1 driven luciferase reporter signal; NIH3T3-HGL HSF-1 luciferase reporter, MG132, 8 h; 100% = twice DMSO control signal; activation, % at 9 µM; actives 1.7% (n = 300,000); AID 504408;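 active = mean replicate activation of at least 50% with a set share of replicates each reaching 50%; inconclusive = only one of those two conditions met; inactive = mean below 50% and too few replicates reaching it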;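 note: 0% = median of the neutral control wells and 100% = twice that signal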
MITF TRPM1 HTS: activators of MITF-driven TRPM1 promoter activity in SK-MEL-5 cells; SK-MEL-5 TRPM1-promoter luciferase, 24 h; % of positive control, neutral wells = 0; activation, % at 12.5 µM; actives 0.75% (n = 300,000); AID 588334;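 active = mean activation of at least 80% with every replicate also reaching 80%; inconclusive = mean reaches 80% but some replicate falls short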;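 note: 0% = neutral control wells and 100% = parthenolide positive control wells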
HSF1 inh: HSF1 inhibition; NIH3T3-HGL HSE-luciferase, MG132-induced, luminescence 8 h; hits give low values; activity change, negative = inhibition, % at 7.5 µM (by protocol); actives 0.77% (n = 300,000); AID 2098;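 active = more than half of replicate wells show activity change below -50%, luminescence cut by over half; inconclusive = some wells, but at most half, below -50%; inactive = no replicate well below -50%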;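 note: luciferase reports HSF-1 transcriptional activity via heat shock element; 0% = median of DMSO wells and -100% = zero luminescence signal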
* marks the source's active call; other numbers are inactive results. A selection: hits, their analogues and other compounds. The true share with any hit is near 3.8%.

Results for O=C(Nc1nccs1)c1ccc(Br)cc1 ?
Wnt bcat act: 12.1; esBAF inh: 43.1*; HSF1 activator: 32.6; MITF TRPM1 HTS: inconclusive; HSF1 inh: 9.8

How did Cc1ccc(NC(=O)CN2C(=O)NC(C)(CCc3ccccc3)C2=O)cc1 (stereo unspecified) do in these assays?
Wnt bcat act: -1.4; esBAF inh: -0.8; HSF1 activator: -4.8; MITF TRPM1 HTS: 8.8; HSF1 inh: 3.6

What do the screens show for `O=C(/C=C/Nc1ccc(F)c(F)c1)c1ccc(Br)cc1`?
Wnt bcat act: 12.3; HSF1 activator: inconclusive; MITF TRPM1 HTS: 66.1; HSF1 inh: 30.4

What do the screens show for `COc1ccc(/C=N/N2CCN(c3ccccc3OC)CC2)cc1OC`?
esBAF inh: 10.3; HSF1 activator: 1.3; MITF TRPM1 HTS: 31.4; HSF1 inh: 0.5

What do the screens show for `CCN1[C@@H]2Cn3c(ccc(-c4ccccc4F)c3=O)[C@H]1[C@@H](C(=O)N1CCCCC1)[C@@H]2CO`?
esBAF inh: 0.4

What do the screens show for `O=C(c1ccc(-c2ccc([N+](=O)[O-])cc2)o1)N1CCCCC1`?
Wnt bcat act: 75.4*; HSF1 activator: 87.2*; MITF TRPM1 HTS: 50.8; HSF1 inh: 56.7

How did CCOC(=O)COc1ccc(Br)cc1/C=C/c1[nH]c(=O)[nH]c(=O)c1[N+](=O)[O-] do in these assays?
Wnt bcat act: 5.5; esBAF inh: -0.5; HSF1 activator: 85.0*; MITF TRPM1 HTS: 3.1; HSF1 inh: 53.2

What do the screens show for `COc1ccc(-c2csc(-n3cccn3)n2)cc1`?
Wnt bcat act: 32.9*; esBAF inh: 67.9*; HSF1 activator: 61.3*; MITF TRPM1 HTS: inconclusive; HSF1 inh: 28.7

What do the screens show for `COc1ccc(NC2=Nc3ccccc3CC2)cc1`?
Wnt bcat act: 39.5*; esBAF inh: 8.9; HSF1 activator: 34.0; MITF TRPM1 HTS: 91.1*; HSF1 inh: -0.6

How did CN(C)S(=O)(=O)c1cccc(C(=O)Nc2ccc3c(c2)CCC3)c1 do in these assays?
Wnt bcat act: 24.7; esBAF inh: 10.2; HSF1 activator: -8.2; MITF TRPM1 HTS: 47.6; HSF1 inh: -1.3

Results for Cc1cc([N+](=O)[O-])ccc1NCc1ccccc1 ?
esBAF inh: 6.9; HSF1 activator: 18.6; MITF TRPM1 HTS: -8.5; HSF1 inh: 11.1

Results for CO[C@@H]1CN(C)C(=O)c2ccc(NC(=O)Nc3cccc(Cl)c3)cc2OC[C@@H](C)NC[C@H]1C ?
esBAF inh: 4.2

Results for CNC[C@@H]1Oc2ncc(C#CC3(O)CCCC3)cc2C(=O)N([C@H](C)CO)C[C@@H]1C ?
esBAF inh: 1.5

How did C=C(C)C1CC=C(C)/C(=N/NC(=O)c2ccoc2C)C1 (stereo unspecified) do in these assays?
esBAF inh: 72.8*; HSF1 activator: 28.8; MITF TRPM1 HTS: 28.8; HSF1 inh: 11.2

How did COc1ccc(NC(=O)CN(C)S(=O)(=O)c2ccc(Br)s2)cc1OC do in these assays?
Wnt bcat act: 0.4; esBAF inh: 0.0; HSF1 activator: 55.1*; MITF TRPM1 HTS: 4.7; HSF1 inh: 25.9

Results for COc1ccc(Oc2ccc(C(F)(F)F)cc2N)cc1 ?
Wnt bcat act: 7.6; esBAF inh: 42.5*; HSF1 activator: 1.0; MITF TRPM1 HTS: 51.8; HSF1 inh: -3.2

Results for N#Cc1cn(-c2ccccc2)nc1-c1ccc2c(c1)OCCO2 ?
Wnt bcat act: 0.0; esBAF inh: 51.3*; HSF1 activator: 47.5; MITF TRPM1 HTS: 123.0*; HSF1 inh: 25.0

What do the screens show for `C[C@H](CO)N1C[C@H](C)[C@H](CN(C)C(=O)NC2CCCCC2)Oc2ccc(NS(C)(=O)=O)cc2C1=O`?
esBAF inh: -2.3

How did Cc1nc(N)sc1-c1csc(N(C)c2ccc(O)cc2)n1 do in these assays?
Wnt bcat act: -2.7; esBAF inh: 43.5*; HSF1 activator: -18.0; MITF TRPM1 HTS: 37.7; HSF1 inh: -0.5

Results for Nc1ccc(N=Nc2ccccc2)cc1[N+](=O)[O-] ?
Wnt bcat act: -3.8; esBAF inh: 62.2*; MITF TRPM1 HTS: 40.9

How did Brc1ccc(-c2csc(/N=C/N3CCCC3)n2)cc1 do in these assays?
Wnt bcat act: 26.7; esBAF inh: 34.1; HSF1 activator: 13.0; MITF TRPM1 HTS: 64.7; HSF1 inh: 21.5

What do the screens show for `CCCOc1ccc(OCCSc2ncccn2)cc1`?
HSF1 activator: 72.4*; MITF TRPM1 HTS: 69.3; HSF1 inh: 42.2

How did Cc1ccc(S(=O)(=O)N[C@@H]2CC[C@@H](CCNC(=O)Nc3ccc(Cl)cc3)O[C@H]2CO)cc1 do in these assays?
esBAF inh: 32.3

What do the screens show for `COc1ccc(-c2nc(NC3=NCCCCC3)sc2C)cc1`?
Wnt bcat act: -20.3; HSF1 activator: -20.9; MITF TRPM1 HTS: 8.9; HSF1 inh: -0.3

How did COc1ccc(NC(=O)Nc2ccc3c(c2)C(=O)N([C@@H](C)CO)C[C@@H](C)[C@@H](CN(C)C(=O)Nc2ccccc2)OCCCC[C@H](C)O3)cc1 do in these assays?
esBAF inh: -4.5

What do the screens show for `CN(C)c1ccc(C(=O)/C=C/c2ccccc2)cc1`?
esBAF inh: 68.2*; HSF1 activator: 73.6*; MITF TRPM1 HTS: inconclusive; HSF1 inh: 47.6

What do the screens show for `C[C@H]1CCCCO[C@H](CN(C)CC2CCCCC2)[C@@H](C)CN([C@@H](C)CO)C(=O)c2cc(NC(=O)Nc3ccc4c(c3)OCO4)ccc2O1`?
esBAF inh: 2.6

How did Cc1ccc(S(=O)(=O)Nc2ccc3c(c2)C(=O)N([C@H](C)CO)C[C@H](C)[C@H](CN(C)C(=O)Cc2ccccc2)OCCCC[C@H](C)O3)cc1 do in these assays?
esBAF inh: 3.0

Results for Cc1ccc(-c2noc(CCC(=O)Nc3ccccc3C)n2)cc1 ?
esBAF inh: -4.0; HSF1 activator: -4.4; MITF TRPM1 HTS: 2.9; HSF1 inh: -2.4

How did O=C(CNC(=O)C1CCCCC1)OCC(=O)c1ccc(Br)cc1 do in these assays?
Wnt bcat act: 0.5; esBAF inh: 0.4; HSF1 activator: 64.6*; MITF TRPM1 HTS: 15.4; HSF1 inh: 15.7

Results for O=C(NC(=O)c1cccc(F)c1)OC[C@@H]1CCCN2CCCC[C@H]12 ?
Wnt bcat act: -2.6; esBAF inh: -4.5; HSF1 activator: -83.6; HSF1 inh: -77.7*

Results for Cc1cc(C)n2nc(-c3ccccc3)cc2n1 ?
Wnt bcat act: 12.0; esBAF inh: 42.7*; HSF1 activator: 44.6; MITF TRPM1 HTS: 11.7; HSF1 inh: 25.9

What do the screens show for `CCOc1ccc(NC(=O)c2csc3c2CCCC3)cc1`?
Wnt bcat act: 45.9*; esBAF inh: 77.5*; HSF1 activator: inconclusive; HSF1 inh: 27.3

Results for O=C(NC(=O)c1cccc(Cl)c1)OC[C@@H]1CCCN2CCCCC12 (stereo partly specified) ?
Wnt bcat act: 0.9; esBAF inh: 4.6; HSF1 activator: 3.7; MITF TRPM1 HTS: 4.6; HSF1 inh: -5.6

How did CCOc1ccccc1NC(=S)NCc1ccco1 do in these assays?
esBAF inh: -6.0; HSF1 activator: 51.5*; MITF TRPM1 HTS: -11.7; HSF1 inh: 19.7

Results for C[C@@H]1CN([C@H](C)CO)C(=O)Cc2cc(NC(=O)NC3CCCCC3)ccc2O[C@H]1CN(C)CC1CC1 ?
esBAF inh: -3.5

Results for CCOc1ccc(N2C(=O)C(Cl)=C(Nc3ccccc3O)C2=O)cc1 ?
esBAF inh: 40.8*; HSF1 activator: 66.7*; MITF TRPM1 HTS: -17.0; HSF1 inh: 43.7

How did COc1ccc(/C=N/NC(=O)c2ccc3c(c2)OCO3)cc1 do in these assays?
Wnt bcat act: 3.5; esBAF inh: 32.7; HSF1 activator: 1.7; MITF TRPM1 HTS: 33.1; HSF1 inh: -3.1
